From PubChem BioAssay (EPA / NIEHS)
Records with an inconclusive call do not appear. The source made the active and inactive calls. The calls were made as follows, unless noted: active = hit-call score of the fitted dose curve at least 0.9, where 1 is the maximum; inactive = score below 0.9.

What was measured:
[1] = read-out: Vascular endothelial growth factor receptor 2 (Homo sapiens) (UniProt P35968); experiment: BSK_4H_VEGFRII: BioMAP Diversity Plus: 4H Assay for Vascular endothelial growth factor receptor 2 (VEGFR2) Biomarker Activity (AID 2283031); conditions: primary human endothelial cells (HUVEC); actives raise or lower the signal
Procedure, shortened: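 In this multiplexed HUVEC system, biomarker ELISA was performed after 24 h chemical exposure. Parallel SRB staining (TCA fixation, 560 nm) tracked cytotoxicity; DMSO served as baseline.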

[2] = read-out: Human Leukocyte Antigen - DR isotype (HLADR), HLA-DRA (gene 3122); experiment: BSK_BE3C_HLADR: BioMAP Diversity Plus: BE3C Assay for Human Leukocyte Antigen - DR isotype (HLADR) Biomarker Activity (AID 2283032); conditions: primary human bronchial epithelial cells; actives raise or lower the signal
Procedure, shortened: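 BioMAP BE3C format: human bronchial epithelium, 24 h compound treatment, ELISA detection of HLA-DR, with bidirectional analysis relative to DMSO.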

[3] = read-out: TIMP metallopeptidase inhibitor 2 (TIMP2), TIMP2 (gene 7077); experiment: BSK_KF3CT_TIMP2: BioMAP Diversity Plus: KF3CT Assay for TIMP metallopeptidase inhibitor 2 (TIMP2) Biomarker Activity (AID 2283071); conditions: primary human keratinocytes with fibroblasts; actives raise or lower the signal
Procedure, shortened: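 Measurements come from ELISA detection of TIMP-2 at 24 hours in a dosed human keratinocyte and foreskin fibroblast co-culture. DMSO serves as negative control and baseline.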

[4] = read-out: C-C motif chemokine 2 (Homo sapiens) (UniProt P13500); experiment: BSK_KF3CT_MCP1: BioMAP Diversity Plus: KF3CT Assay for Monocyte Chemoattractant Protein 1 (MCP1/CCL2) Biomarker Activity (AID 2283073); conditions: primary human keratinocytes with fibroblasts; actives raise or lower the signal
Procedure, shortened: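 Biomarker MCP-1 is measured by ELISA in primary human keratinocytes co-cultured with foreskin fibroblasts, 24 h after chemical treatment; DMSO serves as the negative control and activity baseline.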

[5] = read-out: urokinase plasminogen activator (uPA), PLAU (gene 5328); experiment: BSK_KF3CT_uPA: BioMAP Diversity Plus: KF3CT Assay for urokinase plasminogen activator (uPA) Biomarker Activity (AID 2283075); conditions: primary human keratinocytes with fibroblasts; actives raise or lower the signal
Procedure, shortened: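 Values derive from bidirectional fitting against DMSO controls. Keratinocyte/foreskin fibroblast co-cultures received chemical; 24 h later uPA was detected by ELISA, with SRB total-protein staining in parallel wells for overt cytotoxicity.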

CD40, CD40 (gene 958) = experiment: BSK_LPS_CD40: BioMAP Diversity Plus: LPS Assay for CD40 Biomarker Activity (AID 2283076); conditions: primary human HUVEC with PBMC; actives raise or lower the signal
Procedure, shortened: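 Using a multiplexed primary human co-culture (umbilical vein endothelium plus PBMC), CD40 was read by ELISA 24 h after dosing, with cytotoxicity tracked by sulforhodamine B staining of parallel cultures and activity fitted bidirectionally versus DMSO.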

[6] = read-out: E-selectin (Homo sapiens) (UniProt P16581); experiment: BSK_LPS_Eselectin: BioMAP Diversity Plus: LPS Assay for Eselectin Biomarker Activity (AID 2283077); conditions: primary human HUVEC with PBMC; actives raise or lower the signal
Procedure, shortened: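 Dose chemical onto LPS-driven HUVEC/PBMC co-culture; after 24 h, run ELISA for E-selectin; fit up- and down-going responses relative to DMSO control.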

[7] = read-out: Interleukin-8 (IL8), CXCL8 (gene 3576); experiment: BSK_LPS_IL8: BioMAP Diversity Plus: LPS Assay for Interleukin-8 (IL8) Biomarker Activity (AID 2283078); conditions: primary human HUVEC with PBMC; actives raise or lower the signal
Procedure, shortened: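 In this LPS system, chemical-treated human umbilical vein endothelium/PBMC co-cultures were harvested at 24 h for IL-8 ELISA.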

[8] = BSK_LPS_SRB: Viability Assessment in the BioMAP Diversity Plus: LPS Assay (AID 2283079); conditions: primary human HUVEC with PBMC;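 also: total protein by sulforhodamine B absorbance as a cytotoxicity measure; measured one day after compound addition; fitted in both directions against DMSO so loss or gain of signal counts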
Procedure, shortened: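 Cytotoxicity endpoint in human endothelial–PBMC co-culture: 24 h exposure, then SRB (0.1%) staining, 560 nm read.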

[9] = read-out: Monocyte Chemoattractant Protein-1 (MCP1), CCL2 (gene 6347); experiment: BSK_LPS_MCP1: BioMAP Diversity Plus: LPS Assay for Monocyte Chemoattractant Protein-1 (MCP1) Biomarker Activity (AID 2283081); conditions: primary human HUVEC with PBMC; actives raise or lower the signal
Procedure, shortened: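 Values derive from bidirectional fitting against DMSO of ELISA-measured MCP-1 in a human primary endothelial and mononuclear cell co-culture, 24 h after chemical addition under LPS activation.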

[10] = read-out: Macrophage colony-stimulating factor (MCSF), CSF1 (gene 1435); experiment: BSK_LPS_MCSF: BioMAP Diversity Plus: LPS Assay for Macrophage colony-stimulating factor (MCSF) Biomarker Activity (AID 2283083); conditions: primary human HUVEC with PBMC; actives raise or lower the signal
Procedure, shortened: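 Bidirectional fit versus DMSO of ELISA-measured M-CSF in co-cultured human umbilical vein endothelial cells and PBMC, sampled 24 h after dosing.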

[11] = read-out: Tissue Factor, F3 (gene 2152); experiment: BSK_LPS_TissueFactor: BioMAP Diversity Plus: LPS Assay for Tissue Factor Biomarker Activity (AID 2283084); conditions: primary human HUVEC with PBMC; actives raise or lower the signal
Procedure, shortened: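 Read-out: CD142 ELISA, 24 h. System: LPS-driven human endothelial/PBMC co-culture. Analysis: up- or down-signal fitted against DMSO.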

[12] = read-out: Vascular cell adhesion molecule 1 (VCAM1), VCAM1 (gene 7412); experiment: BSK_LPS_VCAM1: BioMAP Diversity Plus: LPS Assay for Vascular cell adhesion molecule 1 (VCAM1) Biomarker Activity (AID 2283086); conditions: primary human HUVEC with PBMC; actives raise or lower the signal
Procedure, shortened: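 Measured by ELISA: VCAM-1 in LPS-activated HUVEC/PBMC co-cultures 24 h after treatment. Values reflect bidirectional fitting with DMSO as baseline.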

CD38, CD38 (gene 952) = experiment: BSK_SAg_CD38: BioMAP Diversity Plus: SAg Assay for CD38 Biomarker Activity (AID 2283087); conditions: primary human HUVEC with PBMC; actives raise or lower the signal
Procedure, shortened: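 Measures CD38 on a human endothelial/PBMC co-culture driven by SEB and TSST-1, 24 h after compound exposure, using ELISA with fluorescence detection; DMSO defines baseline for bidirectional curve fitting.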

CD69, CD69 (gene 969) = experiment: BSK_SAg_CD69: BioMAP Diversity Plus: SAg Assay for CD69 Biomarker Activity (AID 2283089); conditions: primary human HUVEC with PBMC; actives raise or lower the signal
Procedure, shortened: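 Values derive from bidirectional fitting relative to DMSO vehicle. Cells: umbilical vein endothelium plus peripheral blood mononuclear cells, treated 24 h before fluorescent ELISA for CD69.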

[13] = read-out: Monocyte Chemoattractant Protein-1 (MCP1), CCL2 (gene 6347); experiment: BSK_SAg_MCP1: BioMAP Diversity Plus: SAg Assay for Monocyte Chemoattractant Protein-1 (MCP1) Biomarker Activity (AID 2283090); conditions: primary human HUVEC with PBMC; actives raise or lower the signal
Procedure, shortened: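 Values derive from bidirectional fitting of ELISA-measured MCP1 against DMSO controls. Readings were taken 24 h after dosing human vascular endothelial cells co-cultured with peripheral blood mononuclear cells under superantigen stimulation.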

[14] = read-out: E-selectin (Homo sapiens) (UniProt P16581); experiment: BSK_SAg_Eselectin: BioMAP Diversity Plus: SAg Assay for Eselectin Biomarker Activity (AID 2283091); conditions: primary human HUVEC with PBMC; actives raise or lower the signal
Procedure, shortened: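 Endpoint values derive from bidirectional fitting relative to DMSO, using ELISA-measured E-selectin in a human vascular co-culture (umbilical vein endothelium plus PBMC) sampled 24 h after dosing.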

[15] = read-out: Interleukin-8 (IL8), CXCL8 (gene 3576); experiment: BSK_SAg_IL8: BioMAP Diversity Plus: SAg Assay for Interleukin-8 (IL8) Biomarker Activity (AID 2283094); conditions: primary human HUVEC with PBMC; actives raise or lower the signal
Procedure, shortened: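 Primary human endothelial cells with PBMC, exposed 24 h; IL-8 determined by ELISA, analysed bidirectionally relative to DMSO.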

[16] = biological target: Retinoic acid receptor alpha (Homo sapiens) (UniProt P10276); experiment: ATG_DR5_RAR_CIS: Attagene CIS-FACTORIAL HepG2 Assay for human Retinoic Acid Receptor Alpha (RARE), DR5 submotif (AID 2282934); conditions: HepG2 Attagene cis-factorial RARE DR5 reporter, mRNA; actives raise or lower the signal
Procedure, shortened: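 Transfected HepG2 reporter cells are exposed to chemicals for 24 h. Then RNA is extracted and the DR5 element reporter transcript is measured by RT-PCR and capillary electrophoresis, with bidirectional curve fitting relative to DMSO.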

[17] = biological target: Estrogen receptor (Homo sapiens) (UniProt P03372); experiment: ATG_ERa_TRANS: Attagene TRANS-FACTORIAL HepG2 Assay for human Estrogen Receptor alpha (ERa) (AID 2282970; active = hit-call score of the fitted dose curve at least 0.9, where 1 is the maximum); conditions: HepG2 Attagene TRANS ERa GAL4 reporter, mRNA
Procedure, shortened: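 Signal derives from fluorescence of labelled reporter PCR fragments separated by capillary electrophoresis. HepG2 cells transiently carrying multiple GAL4-UAS reporter units were treated 24 hours, and induction above DMSO baseline was fitted as activity.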

Measured: AC50

Retinoic acid receptor alpha (Homo sapiens), sequence (P10276 whole entry, looked up): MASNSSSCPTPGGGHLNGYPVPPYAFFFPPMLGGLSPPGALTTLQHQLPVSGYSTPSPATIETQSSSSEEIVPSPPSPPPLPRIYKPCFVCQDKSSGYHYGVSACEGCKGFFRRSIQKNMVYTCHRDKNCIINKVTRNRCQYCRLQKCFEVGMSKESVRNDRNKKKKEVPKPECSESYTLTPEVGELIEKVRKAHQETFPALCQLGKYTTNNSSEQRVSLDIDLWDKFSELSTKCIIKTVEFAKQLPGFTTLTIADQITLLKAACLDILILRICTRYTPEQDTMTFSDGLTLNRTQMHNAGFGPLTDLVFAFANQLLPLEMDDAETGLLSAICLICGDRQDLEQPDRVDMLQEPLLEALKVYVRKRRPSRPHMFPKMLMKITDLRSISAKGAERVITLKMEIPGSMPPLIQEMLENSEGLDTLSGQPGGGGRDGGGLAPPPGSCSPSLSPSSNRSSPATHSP
E-selectin (Homo sapiens), sequence (P16581 whole entry, looked up): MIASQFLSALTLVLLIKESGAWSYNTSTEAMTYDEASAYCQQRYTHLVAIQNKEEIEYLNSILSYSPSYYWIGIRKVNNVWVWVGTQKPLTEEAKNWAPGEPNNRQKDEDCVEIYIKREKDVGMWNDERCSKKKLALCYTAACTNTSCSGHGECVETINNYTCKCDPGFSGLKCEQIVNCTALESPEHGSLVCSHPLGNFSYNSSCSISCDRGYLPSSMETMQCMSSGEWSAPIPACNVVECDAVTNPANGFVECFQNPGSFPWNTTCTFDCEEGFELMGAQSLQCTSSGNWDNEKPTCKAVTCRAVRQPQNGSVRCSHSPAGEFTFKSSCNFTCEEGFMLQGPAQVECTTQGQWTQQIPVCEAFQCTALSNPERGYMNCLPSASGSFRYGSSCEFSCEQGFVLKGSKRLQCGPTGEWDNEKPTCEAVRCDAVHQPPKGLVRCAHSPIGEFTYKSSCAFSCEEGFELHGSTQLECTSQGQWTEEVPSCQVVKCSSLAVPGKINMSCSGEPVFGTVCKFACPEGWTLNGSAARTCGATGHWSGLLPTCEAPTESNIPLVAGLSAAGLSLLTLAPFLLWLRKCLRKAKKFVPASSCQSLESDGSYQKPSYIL
Estrogen receptor (Homo sapiens), sequence (P03372 whole entry, looked up, the tested form may be a part): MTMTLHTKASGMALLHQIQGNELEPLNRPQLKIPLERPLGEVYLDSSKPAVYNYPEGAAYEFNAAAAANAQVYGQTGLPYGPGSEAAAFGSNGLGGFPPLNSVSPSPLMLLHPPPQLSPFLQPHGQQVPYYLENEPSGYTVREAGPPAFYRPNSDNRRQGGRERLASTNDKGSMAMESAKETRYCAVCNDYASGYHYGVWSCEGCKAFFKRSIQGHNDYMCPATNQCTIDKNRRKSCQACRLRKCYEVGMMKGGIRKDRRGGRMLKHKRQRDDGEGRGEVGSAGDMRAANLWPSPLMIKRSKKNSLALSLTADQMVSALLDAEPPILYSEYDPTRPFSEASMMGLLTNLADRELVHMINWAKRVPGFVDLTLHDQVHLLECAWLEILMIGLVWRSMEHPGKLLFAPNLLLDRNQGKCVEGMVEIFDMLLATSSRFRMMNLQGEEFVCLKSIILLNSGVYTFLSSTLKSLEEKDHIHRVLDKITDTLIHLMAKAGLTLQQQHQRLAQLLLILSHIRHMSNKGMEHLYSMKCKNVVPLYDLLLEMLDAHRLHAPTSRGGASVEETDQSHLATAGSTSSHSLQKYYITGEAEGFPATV

COCC(=O)N(c1c(C)cccc1C)N1CCOC1=O
not listed: [16] | [17]
inactive: all other assays above

CN(C)CCC#N
inactive: [16]

O=C(NC(=O)c1c(F)cccc1F)Nc1ccc(Oc2ccc(C(F)(F)F)cc2Cl)cc1F
inactive: [16]

CC(C)CCCCCCCOC(=O)c1ccccc1C(=O)OCCCCCCCC(C)C
not listed: [16] | [17]
inactive: all other assays above

CC[N+](=O)[O-]
inactive: [16]

c1ccc(Nc2ccc3ccccc3c2)cc1
active: [17] 4.65 µM | [2] 20 µM | [3] 15.8 µM | [4] 30.9 µM | [5] 30.7 µM
not listed: [16]
inactive: all other assays above

CCOC(=O)NC(=S)Nc1ccccc1NC(=S)NC(=O)OCC
inactive: [16]

c1ccc2c(c1)CCCC2
inactive: [17]

CNC(=O)Oc1cc(C)c(SC)c(C)c1
active: [17] 8.61 µM | CD40, CD40 (gene 958) 20 µM | [12] 20 µM
not listed: [16]
inactive: all other assays above
